# Results reported in PubChem BioAssay.
# The source made the active and inactive calls. Unless noted, the rule behind the calls is not given here.
# Experiments:
# [1] = HepG2 liver cancer cell viability effects, profiling panel, resazurin fluorescence, 24 h, PK04 Diversity Set (AID 1172); details: higher = more signal
# [2] = basal S. cerevisiae growth modulation, no modifier, primary screen, OD600, strain BY4716, 24 h, basal condition (AID 1173); details: OD600, 24 h, higher = more signal, called active from +8 up or from −8 down
# [3] = MM1S myeloma cell viability, profiling panel, resazurin fluorescence, basal, 24 h, PK04 Diversity Set (AID 1174); details: higher = more signal, called active from +8 up or from −8 down;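 note: MM1S multiple myeloma cell line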
# [4] = target: Dihydroorotate dehydrogenase (quinone), mitochondrial (Plasmodium falciparum (isolate 3D7)) (UniProt Q08210); assay: PfDHODH enzyme inhibitors, primary screen, biochemical, C-terminal His tag, absorbance 600 nm (AID 1175); details: DCIP absorbance 600 nm, higher = more signal, called active from +8 up or from −8 down;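 note: recombinant parasite enzyme with a five histidine tag at its C terminus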
# [5] = P. aeruginosa biofilm formation inhibitors, primary screen, strain PAO1, LB-PBS medium, absorbance 600 nm (AID 1176); details: P. aeruginosa PAO1 growth/biofilm, A600, 12 h; higher = more signal
# [6] = S. cerevisiae RM11-1a growth modifiers, primary screen, strain RM11-1a, OD600, basal, 24 h (AID 1177); details: OD600, 24 h, higher = more signal, called active from +8 up or from −8 down;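 note: cultures grown under basal conditions with no added stressor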
# [7] = E. coli acrAB mutant growth effects, primary screen, E. coli filamentation inducers, strain DRC39, OD650, 24 h (AID 1178); details: higher = more signal, called active from +8 up or from −8 down;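 note: growth measured as culture turbidity by optical density at 650 nm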
# [8] = E. coli acrAB mutant growth effects, primary screen, E. coli filamentation inducers, strain DRC39, OD650, 48 h (AID 1179);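 note: screen aims at cell division blockers that make cells filament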; details: E. coli DRC39 delta-acrAB growth, higher = more signal, called active from +8 up or from −8 down
# [9] = RPMI8226 myeloma cell viability, profiling panel, resazurin fluorescence, basal, 24 h, PK04 Diversity Set (AID 1180); details: higher = more signal;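 note: RPMI8826 multiple myeloma cell line at 5000 cells per well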
# [10] = target: E3 ubiquitin-protein ligase XIAP (Homo sapiens) (UniProt P98170); assay: XIAP binders, primary screen, biophysical, small-molecule microarray, fluorescence 635 nm (AID 1181); details: small-molecule microarray binding, higher = more signal;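 note: score merges 667 nm emission and signal to noise over triplicate slides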
# [11] = system: XIP peptide (Xip251-270) binding; assay: small-molecule binders of XIP peptide, primary screen, biochemical, small-molecule microarray, fluorescence 635/667 nm, 0.1 µg/mL protein (AID 1182); details: fluorescent protein binding, 635 nm, higher = more signal, called active from +8 up or from −8 down
# XIP peptide (Xip251-270) = assay: small-molecule binders of XIP peptide, primary screen, biochemical, small-molecule microarray, fluorescence 635/667 nm, 0.5 µg/mL protein (AID 1183); details: small-molecule microarray binding, fluorescence 635 nm; higher = more signal
# [12] = Plasmodium falciparum growth inhibition, primary screen, strain 3D7, DAPI fluorescence, 100 nL (AID 1184);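 note: parasites grown inside human red blood cells in medium with human serum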; details: P. falciparum 3D7 growth, 3 d, higher = more signal
# [13] = target: Homeobox protein Hox-A13 (Mus musculus) (UniProt Q62424); assay: inhibitors of HoxA13-DNA binding, primary screen, biochemical, fluorescence polarization, labeled oligonucleotide (AID 1185); details: 15 min, higher = more signal, called active from +8 up or from −8 down
# [14] = inhibitors of hydroxyurea-induced Chk1 phosphorylation, primary screen, imaging, HeLa, phospho-Chk1 antibody, percent positive cells (AID 1186); details: hydroxyurea-induced phospho-Chk1 immunofluorescence imaging, higher = more signal
# [15] = inhibitors of hydroxyurea-induced Chk1 phosphorylation, primary screen, imaging, HeLa, phospho-Chk1 nuclear intensity (AID 1187); details: hydroxyurea-induced phospho-Chk1 immunofluorescence imaging, higher = more signal
# Chain of E3 ubiquitin-protein ligase XIAP (Homo sapiens) (P98170 whole entry, looked up): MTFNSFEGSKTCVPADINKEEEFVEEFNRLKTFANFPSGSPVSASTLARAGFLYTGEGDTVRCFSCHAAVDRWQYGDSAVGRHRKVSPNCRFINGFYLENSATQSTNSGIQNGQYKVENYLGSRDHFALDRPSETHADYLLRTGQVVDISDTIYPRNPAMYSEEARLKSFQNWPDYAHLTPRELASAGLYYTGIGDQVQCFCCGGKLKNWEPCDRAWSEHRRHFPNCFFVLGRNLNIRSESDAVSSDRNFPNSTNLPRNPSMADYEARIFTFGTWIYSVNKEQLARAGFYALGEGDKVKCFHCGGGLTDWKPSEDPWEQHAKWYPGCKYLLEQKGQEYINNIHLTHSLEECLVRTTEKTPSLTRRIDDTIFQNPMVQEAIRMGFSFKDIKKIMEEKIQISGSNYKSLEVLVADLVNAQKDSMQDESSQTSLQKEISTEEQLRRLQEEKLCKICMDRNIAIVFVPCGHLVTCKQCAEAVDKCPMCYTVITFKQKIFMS
# Chain of Homeobox protein Hox-A13 (Mus musculus) (Q62424 whole entry, looked up): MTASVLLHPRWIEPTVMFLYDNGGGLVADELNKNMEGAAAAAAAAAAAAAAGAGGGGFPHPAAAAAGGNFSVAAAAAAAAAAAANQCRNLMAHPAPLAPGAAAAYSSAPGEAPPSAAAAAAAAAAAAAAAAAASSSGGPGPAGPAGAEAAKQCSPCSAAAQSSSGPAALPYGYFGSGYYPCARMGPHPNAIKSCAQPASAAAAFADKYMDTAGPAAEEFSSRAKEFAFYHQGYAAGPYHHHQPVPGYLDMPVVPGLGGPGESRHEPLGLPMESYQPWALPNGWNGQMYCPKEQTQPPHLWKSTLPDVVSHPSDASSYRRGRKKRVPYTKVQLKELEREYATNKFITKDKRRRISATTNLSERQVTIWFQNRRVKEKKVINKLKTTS
# Chain of Dihydroorotate dehydrogenase (quinone), mitochondrial (Plasmodium falciparum (isolate 3D7)) (Q08210 whole entry, looked up): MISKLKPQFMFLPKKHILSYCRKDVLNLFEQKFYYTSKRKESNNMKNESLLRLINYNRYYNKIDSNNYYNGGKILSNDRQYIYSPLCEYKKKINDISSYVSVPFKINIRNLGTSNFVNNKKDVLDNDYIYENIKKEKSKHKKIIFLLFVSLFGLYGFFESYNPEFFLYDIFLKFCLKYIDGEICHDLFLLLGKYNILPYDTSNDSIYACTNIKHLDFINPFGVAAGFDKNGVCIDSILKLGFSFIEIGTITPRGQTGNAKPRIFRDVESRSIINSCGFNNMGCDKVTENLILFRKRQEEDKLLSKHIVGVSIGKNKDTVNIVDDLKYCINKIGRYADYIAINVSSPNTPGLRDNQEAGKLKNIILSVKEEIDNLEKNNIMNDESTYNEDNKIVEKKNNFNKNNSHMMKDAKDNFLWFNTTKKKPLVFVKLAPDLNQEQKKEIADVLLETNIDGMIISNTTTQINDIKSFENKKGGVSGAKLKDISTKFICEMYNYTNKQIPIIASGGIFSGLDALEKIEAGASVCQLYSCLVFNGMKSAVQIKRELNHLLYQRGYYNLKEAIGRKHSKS
SMILES,z-score [1],z-score [2],z-score [3],composite z-score [4],z-score [5],z-score [6],z-score [7],z-score [8],z-score [9],composite z-score [10],composite z-score [11],composite z-score (XIP peptide (Xip251-270)),z-score [12],z-score [13],z-score [14],z-score [15]
COc1cccc(C)c1NC(=O)O[C@H]1[C@H](OC(=O)Nc2ccc3c(c2)OCO3)[C@H](OC(=O)Nc2ccc3c(c2)OCO3)[C@@H](OC)O[C@@H]1CO,-0.73,1.27 (inactive),-0.494 (inactive),-0.713 (inactive),0.606 (inactive),1.6 (inactive),0.84 (inactive),-0.0834 (inactive),-0.708,1.64,0.574 (inactive),0.798,-2.29,-7.67 (inactive),-0.698 (inactive),-1.29 (inactive)
[N-]=[N+]=Nc1ccccc1C[C@]1(C(=O)N2CCCCC2)N=C(c2ccc(OCCCO)cc2)O[C@H]1c1ccccc1,-0.256,-1.04 (inactive),-2.4 (inactive),-0.343 (inactive),0.522 (inactive),0.864 (inactive),0.463 (inactive),0.647 (inactive),-2.06,-0.102,1.48 (inactive),0.758,-2.34,-5.43 (inactive),-0.554 (inactive),-0.78 (inactive)
COc1ccc(-c2cc3c(c(CCc4ccccc4)n2)[Si](C(C)C)(C(C)C)O[C@H]3c2ccccc2)cn1,-0.166,0.871 (inactive),0.694 (inactive),-0.575 (inactive),0.726 (inactive),0.868 (inactive),-1.19 (inactive),-0.893 (inactive),-0.555,-0.12,-0.269 (inactive),-0.179,-1.41,-1.35 (inactive),-0.0745 (inactive),-0.194 (inactive)
CCCC=C(CCC)[C@@H](NC(=O)c1ccc(C(=O)OC)cc1)c1ccc(C(=O)OC)cc1,-0.179,1.24 (inactive),-0.64 (inactive),0.138 (inactive),1.1 (inactive),1.55 (inactive),-1.1 (inactive),-0.486 (inactive),-0.358,0.0627,-0.0958 (inactive),-0.345,-0.685,-2.06 (inactive),0.151 (inactive),-0.745 (inactive)
O=C1c2ccccc2[C@@]2(Cc3ccccc3N(CC(F)(F)F)C2=O)[C@H](c2ccc(CO)cc2)N1Cc1ccccc1,-0.584,0.714 (inactive),-0.0925 (inactive),-17.8 (active),0.118 (inactive),-0.224 (inactive),0.117 (inactive),-1.66 (inactive),-0.341,-0.231,-0.158 (inactive),-0.48,-1.17,1.26 (inactive),-0.191 (inactive),-0.494 (inactive)
CC[C@@H](O[Si](C#C[Si](C(C)C)(C(C)C)C(C)C)(C(C)C)C(C)C)c1cn(Cc2cccc(Cl)c2)nn1,0.318,1.42 (inactive),0.0769 (inactive),0.625 (inactive),0.313 (inactive),1.33 (inactive),-0.0544 (inactive),0.309 (inactive),0.961,0.0583,0.242 (inactive),-0.0319,0.163,0.335 (inactive),0.212 (inactive),-0.0184 (inactive)
COCCOC(=O)N1C(=O)[C@@]2(c3cc(C#CCNC(N)=O)ccc31)[C@H](C(=O)Nc1nc3ccccc3s1)[C@H]1C(=O)O[C@H](c3ccccc3)[C@H](c3ccccc3)N1[C@@H]2c1ccc(O)cc1,0.0612,1.1 (inactive),-0.355 (inactive),0.582 (inactive),0.558 (inactive),1.37 (inactive),0.0967 (inactive),-0.211 (inactive),-1.37,0.273,-0.0637 (inactive),0.321,0.106,-0.879 (inactive),-0.0038 (inactive),-0.0749 (inactive)
O=C1OCC=C[C@H]2OC34C=CCN(Cn5nnc6ccccc65)C(=O)[C@H]3N(CCO)C(=O)[C@@H]4[C@@H]12 (stereo not given in full),-0.779,0.818 (inactive),-0.176 (inactive),-0.642 (inactive),-0.332 (inactive),-0.581 (inactive),0.0034 (inactive),-0.0669 (inactive),-0.256,-0.0749,-0.149 (inactive),-0.884,1.12,-4.12 (inactive),-0.743 (inactive),-0.287 (inactive)
CN1C(=O)C2C=CC(C(O)c3cccs3)N(N(c3ccccc3)c3ccccc3)C2C1=O (stereo not given),-0.428,0.754 (inactive),-1.13 (inactive),0.656 (inactive),0.419 (inactive),0.567 (inactive),-0.483 (inactive),0.0156 (inactive),-0.985,0.462,0.564 (inactive),0.482,-0.0266,-4.42 (inactive),0.557 (inactive),-0.499 (inactive)
O=C1O[C@H](c2ccccc2)[C@H](c2ccccc2)N2[C@H]1[C@@H](C(=O)N1CCCCCCC1)[C@]1(C(=O)Nc3ccc(C#CCCO)cc31)[C@H]2c1ccc(O)cc1,0.546,0.206 (inactive),1.33 (inactive),-0.328 (inactive),0.93 (inactive),0.66 (inactive),0.783 (inactive),0.721 (inactive),0.838,2.21,4.41 (inactive),0.976,-0.189,1.85 (inactive),-0.323 (inactive),-0.279 (inactive)
